# Rab9 prom act: activates the Rab9 promoter | Huh7 Rab9 promoter-luciferase reporter, luminescence, 24 h | Potency, µM (top dose mostly 9.22 µM), inactives show at the top dose activation, negative = inhibition, hits mostly activators | 2.8% of 320,000 active; also: % of control where 0% means no effect; nearly all actives have a fitted effect of over 60% in size
#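 Huh7 cells stably carrying a Rab9 promoter-luciferase reporter, 1500 cells per well in OP-MEM I with 10% FBS, treated with compound 24 hours at 37C. Luciferase activity read by luminescence after 10 minutes with Amplite reagent.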
# ELG1 DNA repair: ELG1-dependent DNA repair inhibition | HEK293T ELG1-luciferase reporter, luminescence, 16 h; DNA damage induced by 5-fluorouridine | Potency, µM (doses to about 46.1 µM), for the others: at the top dose activity change, negative = inhibition, usual class: inhibitors | 2.3% of 330,000 active | AID 504467; also: % is scaled to controls: 0 for no effect and ±100 for the full control effect; nearly all actives have a fitted effect of over 55% in size
#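 In this reporter screen, reduction of luminescence relative to DMSO vehicle indicated activity. Compounds and 5-fluorouridine were added together to 2,000 cells per well, incubated for 16 hr at 37 °C, then developed with ONE-Glo.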
# ELG1 genotoxic: genotoxicity induction in ELG1-luciferase HEK293T cells. AID 504466. Potency, µM (titrated, usually from 46 µM), for inactives: at the top dose activity change, positive = activation, hits mostly activators. 1.3% of 330,000 active. HEK293T ELG1-luciferase reporter, luminescence, 16 h; also: % of control where 0% means no effect; nearly all actives have a fitted effect of over 60% in size
#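 Step 1: seed 2,000 HEK293T ELG1-luciferase cells per well. Step 2: add compound or DMSO, incubate 16 hr at 37 °C. Step 3: ONE-Glo, 30 min at room temperature, read luminescence.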
# FLuc modulator: inhibits or activates purified firefly luciferase, miR-21 counter-screen; purified FLuc, Km substrates, luminescence inhibition; Potency, µM (highest dose often 57.5 µM), for the others: at the highest dose activity change, negative = inhibition, most hits filed as inhibitors; 6.9% of 360,000 active;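 also: plate controls were vehicle for no effect and reference inhibitor for full effect; nearly all actives have a fitted effect of over 55% in size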
# Target sequence (P08659 whole entry, looked up): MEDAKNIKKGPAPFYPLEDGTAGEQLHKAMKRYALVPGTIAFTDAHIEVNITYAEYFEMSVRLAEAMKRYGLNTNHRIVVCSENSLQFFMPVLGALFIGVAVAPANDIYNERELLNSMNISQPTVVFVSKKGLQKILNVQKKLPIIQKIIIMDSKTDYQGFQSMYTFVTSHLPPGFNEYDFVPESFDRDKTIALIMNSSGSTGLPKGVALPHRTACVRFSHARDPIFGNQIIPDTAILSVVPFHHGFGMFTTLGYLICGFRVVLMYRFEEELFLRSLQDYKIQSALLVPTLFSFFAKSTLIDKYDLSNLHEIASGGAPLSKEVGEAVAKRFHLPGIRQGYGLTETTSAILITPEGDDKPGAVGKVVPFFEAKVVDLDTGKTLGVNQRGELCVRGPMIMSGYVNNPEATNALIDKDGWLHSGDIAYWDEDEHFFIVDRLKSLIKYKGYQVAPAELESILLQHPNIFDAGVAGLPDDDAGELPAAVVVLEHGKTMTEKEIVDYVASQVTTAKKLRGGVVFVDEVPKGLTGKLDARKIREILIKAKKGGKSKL
#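 Purified P. pyralis luciferase (10nM final) with 10uM D-luciferin and 10uM ATP (Km levels) in 50mM Tris acetate pH 7.5, 10mM Mg acetate, 0.01% Tween-20, 0.05% BSA; qHTS 6-point titration, ~60 µM downward; luminescence read.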
# SMN2 splice up: enhancers of SMN2 splice variant expression; HEK293 SMN2-luciferase splicing reporter, luminescence, 30-36 h; Potency, µM (highest dose often 46.1 µM), for inactives: top-dose activity change, positive = activation, usual class: activators; 2.8% of 210,000 active; AID 1458; also: % of control where 0% means no effect; nearly all actives have a fitted effect of over 55% in size
#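 HEK293 cells carry an SMN2 […]–luciferase reporter in which exon 7 inclusion puts luciferase in frame. Cells were plated 10-12 h before compound addition, then incubated 30-36 h at 37C. ONE-Glo luminescence was read; sodium butyrate at 4.5 mM final served as control.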
# NPC1 prom act: activators of NPC1 promoter; Potency, µM (top dose mostly 9.22 µM), for the others: at the highest dose activation, usual class: activators; 2.4% of 320,000 active; Huh7 NPC1 promoter luciferase reporter, 24 h; also: % of control where 0% means no effect; nearly all actives have a fitted effect of over 60% in size
#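 Quantitative HTS used a cell-based reporter: Huh7 cells stably bearing the NPC1 promoter upstream of luciferase were treated with compounds for 24 h, and promoter activation was read as luminescence.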
# Active calls of the source: *; u = inconclusive; x = not tested or not shown. The list is not random: actives were taken first. Their share in the collection is about 9.3%. Calls follow the shape of the dose curve; as a rule, active = well fitted curve in the direction sought with a large enough effect; inconclusive = small, poorly fitted or top-dose-only effect, or another doubt; inactive = no such curve, though single readings can be large; an effect the other way counts as inactive or inconclusive. Potency is read from the fitted curve at half-maximal effect.
SMILES,Rab9 prom act,ELG1 DNA repair,ELG1 genotoxic,FLuc modulator,SMN2 splice up,NPC1 prom act
O=C(c1cc2c(=O)oc3ccccc3c2s1)N1CCOCC1,22%,u,1%,17µM*,10%,18%
CCOC(=O)C1=C(C)N(c2ccc(C)cc2)C(=O)/C1=C\c1ccc(O)c(OC)c1,-8%,0%,2%,-11%,x,-13%
O=C(CSc1nnc(NC(=O)c2ccc3c(c2)OCO3)s1)NCc1ccco1,0.71µM*,u,u,0.76µM*,4µM*,1.1µM*
Cc1cc(C(=O)CSc2nnc(N)s2)c(C)n1Cc1cccs1,0.28µM*,u,0.92µM*,0.85µM*,-75%,0.56µM*
COCCCNC(=O)/C=C/c1ccc(Cl)cc1Cl,8%,u,4%,u,-2%,18%
COc1ccccc1N1CCN(C(=O)c2ccc3[nH]c(C)c(C)c3c2)CC1,-25%,u,u,2%,x,-29%
O=C(CN1C(=O)CCc2cc(S(=O)(=O)N3CCOCC3)ccc21)Nc1cccc(C(F)(F)F)c1,x,x,x,-10%,x,x
CCCCOc1ccc(C(=O)NCCc2cccs2)cc1,1.8µM*,u,u,7.6µM*,13µM*,4µM*
CCOc1cc(NC(=S)NCCCN2CCOCC2)c(OCC)cc1NC(=O)c1ccccc1C,-6%,-8%,-6%,1%,-13%,-2%
Cc1ccc(-c2cc(C(=O)N/N=C/C(Br)=C/c3ccccc3)n[nH]2)o1,22%,-27%,-2%,24µM*,-2%,-3%
O=C(O)c1ccc(C(=O)O)c(C(=O)c2ccc(NC(=O)c3ccccc3)cc2)c1,-1%,9%,-2%,19µM*,x,-5%
O=C(Nc1ccncc1)C1COc2ccccc2O1 (configuration not stated),-5%,-3%,-4%,-3%,x,1%
Cc1cc2nc(CCN3CCOCC3)n(S(=O)(=O)c3ccc(C(C)(C)C)cc3)c2cc1C,-2%,21µM*,0%,-10%,-19%,1%
CCCCn1c(SCc2ccccn2)nc2c1c(=O)n(C)c(=O)n2C,1%,u,-1%,-4%,-19%,0%
CCc1ccc2c(c1)c1nc(C)sc1n2CC(=O)OC,-2%,1%,-4%,12µM*,-13%,1%
Cn1cc(/C=C(\NC(=O)c2ccccc2Cl)C(=O)NCCCn2ccnc2)c2ccccc21,-3%,-6%,-7%,-11%,x,0%
CCc1ccc(CN(C)C(=O)c2cc(S(=O)(=O)N3CCN(CC)CC3)ccc2Cl)cc1,-8%,-19%,-2%,3%,x,5%
COc1ccccc1CCC(=O)Nc1nc2ccccc2[nH]1,u,u,u,13µM*,13µM*,u
O=C(O)CSCc1cn2cc(Cl)ccc2n1,-5%,7%,-5%,-18%,18%,-2%
COc1ccc(CSc2nnnn2-c2ccccc2)cc1,-4%,-4%,2%,-1%,-4%,-2%
Cc1cc2nc(-c3ccc(SCC(=O)N4CCN(C(=O)c5ccco5)CC4)nc3)[nH]c2cc1C,3.5µM*,u,-5%,0.48µM*,7.9µM*,3.5µM*
COc1cc(OC)cc(-n2nnnc2SCC(=O)Nc2nc3c(s2)CCCC3)c1,-1%,u,0%,-2%,3%,-1%
CC(=O)N(c1ccc(Cl)cc1)c1nc(C)cc(C)c1C#N,1%,11%,2%,0%,x,-2%
Cc1ccc(C(=O)c2oc3nc(C)cc(C)c3c2N)cc1,-10%,13%,2%,13µM*,-4%,-1%
CCOc1ccc2nc(N3CCCC(C(=O)NCc4ccc(OC)cc4)C3)sc2c1 (configuration not stated),x,x,x,2.4µM*,13µM*,x
CN(CC(=O)Nc1ccc(Cl)cc1)c1ccc(S(=O)(=O)N2CCCCC2)cc1[N+](=O)[O-],1%,18µM*,-9%,3%,-32%,-1%

# Assay outcomes (PubChem)
